We go through seven molecules from PubChem BioAssay (NCI).

About 83,000 compounds went through this panel and 20% of them were active in at least one assay; those are over-represented in the sample as a whole.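 Single-dose data. Exposure time 48 hours. Values below 10 considered active.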 Values without a mark were called inactive. Calls of active or inactive are those of the source.

Some test systems named below: 786-0 renal; MALME-3M melanoma; MDA-MB-231 breast; SF-268 CNS; SF-295 CNS; UACC-257 melanoma; UACC-62 melanoma; SK-MEL-2 melanoma; EKVX NSCLC; SN12C renal; UO-31 renal; TK-10 renal; CAKI-1 renal; A498 renal; OVCAR-8 ovarian; OVCAR-5 ovarian; IGROV1 ovarian; OVCAR-3 ovarian; HS 578T breast; NCI/ADR-RES ovarian.
Common to all, as to assay: NCI-60 one-dose screen, 48 h (100 = growth as untreated, 0 = no growth, -100 = all killed)
Holding throughout (settings): 10 µM

Take `CCOC(=O)c1ccc(NC(=O)CSC(CC(=O)c2sc(Nc3ccccn3)nc2C)c2ccccc2F)cc1` (stereo not given): the growth in the assay with 786-0 renal is -12.5% (active); in the assay on MALME-3M melanoma it was 34.2%; with MDA-MB-231 breast, 10.5%; in the assay on SF-268 CNS, -0.243% (active); with SF-295 CNS, 0.23% (active); in the assay with UACC-257 melanoma, 39%. Besides, the growth was 11.8% in the assay with UACC-62 melanoma; -31.2% (active) with SK-MEL-2 melanoma; 20.2% with EKVX NSCLC; -14.8% (active) in the assay on SN12C renal; -2.98% (active) with UO-31 renal; 28.7% in the assay with TK-10 renal. Besides, the growth was 2.96% (active) with CAKI-1 renal; -1.49% (active) in the assay on A498 renal; -0.285% (active) in the assay with OVCAR-8 ovarian; -6.86% (active) in the assay on OVCAR-5 ovarian; 14% in the assay with IGROV1 ovarian; 6.5% (active) with OVCAR-3 ovarian. Moreover, the results for the growth with HS 578T breast and in the assay with NCI/ADR-RES ovarian were 8.86% (active) and 10.5%, respectively.

As for `COc1ccc(Cc2nn(CC(=O)N/N=C/c3ccc([N+](=O)[O-])cc3)c(=O)c3c(C)noc23)cc1`, the growth is 26.3% in the assay on 786-0 renal; 53% with MALME-3M melanoma; 61.2% with MDA-MB-231 breast; 77.7% in the assay with SF-268 CNS; 92.7% in the assay with SF-295 CNS; 92.8% in the assay with UACC-257 melanoma. The growth is 73.9% with UACC-62 melanoma; 99.1% in the assay on SK-MEL-2 melanoma; 86.6% in the assay with EKVX NSCLC; 39% with SN12C renal; 63% in the assay with UO-31 renal; 101% with TK-10 renal. Besides, the growth with CAKI-1 renal was 53.2%; in the assay with A498 renal, 111%; in the assay with OVCAR-8 ovarian, 56.6%; in the assay with OVCAR-5 ovarian it was 90.2%; in the assay with IGROV1 ovarian, 82.9%; with OVCAR-3 ovarian it was 45.1%. Besides, the results for the growth in the assay with HS 578T breast and in the assay with NCI/ADR-RES ovarian were 48.8% and 73.9%, respectively.

Regarding `C#C[C@]1(O)CC[C@H]2[C@@H]3CC=C4c5sc(Nc6cc(C)cc(C)n6)nc5CC[C@]4(C)[C@H]3CC[C@@]21C`, the growth in the assay with 786-0 renal is -52.2% (active); in the assay on MALME-3M melanoma it was -39.8% (active); in the assay with MDA-MB-231 breast it was -44.9% (active); in the assay with SF-268 CNS, 7.69% (active); with SF-295 CNS, -75.3% (active); in the assay on UACC-257 melanoma, -49.4% (active). The growth in the assay on UACC-62 melanoma was -53.1% (active); in the assay on SK-MEL-2 melanoma, -28.4% (active); with EKVX NSCLC, -14% (active); in the assay on SN12C renal, -3.77% (active); in the assay on UO-31 renal it was -65.9% (active); in the assay with TK-10 renal it was 4.66% (active). Also, the growth was -27.6% (active) in the assay with CAKI-1 renal; -73.5% (active) in the assay on A498 renal; 4.44% (active) in the assay on OVCAR-8 ovarian; -21.9% (active) with OVCAR-5 ovarian; 26.2% in the assay with IGROV1 ovarian; -3.49% (active) with OVCAR-3 ovarian. The growth is -20.5% (active) in the assay with HS 578T breast and 0.407% (active) in the assay with NCI/ADR-RES ovarian.

`O=C(c1ccc(F)cc1)C(c1c[nH]c2ccccc12)c1c[nH]c2ccccc12`: the growth in the assay with 786-0 renal was 80.1%; with MALME-3M melanoma, 69.5%; with MDA-MB-231 breast, 58.8%; with SF-268 CNS it was 63%; in the assay with SF-295 CNS, 105%; in the assay on UACC-257 melanoma, 86.3%. The growth was 53.7% in the assay with UACC-62 melanoma; 87.5% in the assay on SK-MEL-2 melanoma; 88.5% with EKVX NSCLC; 42.6% in the assay with SN12C renal; 43.8% in the assay with UO-31 renal; 148% in the assay with TK-10 renal. Also, the growth with CAKI-1 renal is 31.5%; in the assay with A498 renal it was 98.3%; with OVCAR-8 ovarian, 76.3%; in the assay with OVCAR-5 ovarian, 52.5%; in the assay with IGROV1 ovarian it was 49.9%; in the assay with OVCAR-3 ovarian, 46.9%. Moreover, the growth in the assay with HS 578T breast is 86.1%; in the assay with NCI/ADR-RES ovarian, 54.7%.

In the case of `Fc1ccc(/C=C/c2nc3ccccc3n3c(-c4ccc(Cl)cc4)nnc23)cc1`, the growth is 73.4% in the assay with 786-0 renal; 7.93% (active) in the assay with MALME-3M melanoma; 70% with MDA-MB-231 breast; 78% with SF-268 CNS; 128% with SF-295 CNS; 96.7% with UACC-257 melanoma. Moreover, the growth in the assay on UACC-62 melanoma was 70.2%; with SK-MEL-2 melanoma, 102%; in the assay on EKVX NSCLC it was 74.6%; in the assay on SN12C renal it was 78.1%; in the assay on UO-31 renal, 53.3%; in the assay with TK-10 renal it was 112%. Further, the growth with CAKI-1 renal was 62.3%; in the assay with A498 renal it was 111%; in the assay on OVCAR-8 ovarian, 72.6%; in the assay with OVCAR-5 ovarian, 96.3%; with IGROV1 ovarian, 72.2%; with OVCAR-3 ovarian, 76.9%. In addition, the growth was 80.5% with HS 578T breast and 70.4% in the assay on NCI/ADR-RES ovarian.

Consider `Cn1cc(-c2nnc(N)nc2-c2c[nH]c3ccc(F)cc23)c2cc(Br)cnc21`, for which the growth with 786-0 renal is 48%; with MALME-3M melanoma, 106%; with MDA-MB-231 breast, 56.1%; in the assay with SF-268 CNS it was 60.1%; with SF-295 CNS, 41%; in the assay with UACC-257 melanoma, 99.6%. Further, the growth with UACC-62 melanoma was 50.8%; with SK-MEL-2 melanoma, 71%; in the assay on EKVX NSCLC it was 94%; in the assay on SN12C renal it was 72.3%; in the assay with UO-31 renal, 43.1%; in the assay on TK-10 renal, 45.5%. In addition, the growth in the assay on CAKI-1 renal is 37.4%; with A498 renal, 47.1%; in the assay on OVCAR-8 ovarian, 71.5%; with OVCAR-5 ovarian, 83.3%; with IGROV1 ovarian, 50.4%; in the assay with OVCAR-3 ovarian, 57.5%. Besides, the growth is 52% in the assay on HS 578T breast and 68.1% in the assay on NCI/ADR-RES ovarian.

On to `COc1cc2oc(-c3cccc(C(=O)Nc4ccc(Cl)cc4)c3)cc(=O)c2c(OCCNC(=O)[C@@H](N)CO)c1OC`, for which the growth with 786-0 renal was 48.4%; in the assay on MALME-3M melanoma, -56.9% (active); with MDA-MB-231 breast it was 3.78% (active); in the assay with SF-268 CNS, 69.9%; in the assay with SF-295 CNS it was 99.4%; in the assay on UACC-257 melanoma it was -67.8% (active). The growth was 38.8% with UACC-62 melanoma; 78.5% in the assay on SK-MEL-2 melanoma; 54.7% in the assay on EKVX NSCLC; 43.9% with SN12C renal; 91.1% in the assay with UO-31 renal; 138% in the assay with TK-10 renal. Moreover, the growth is 45.9% in the assay on CAKI-1 renal; 177% in the assay with A498 renal; 26.3% with OVCAR-8 ovarian; 60.9% in the assay with OVCAR-5 ovarian; 57.9% in the assay with IGROV1 ovarian; 89.5% in the assay on OVCAR-3 ovarian. Further, the growth in the assay on HS 578T breast is 53.8%; with NCI/ADR-RES ovarian it was 102%.
